According to PubChem BioAssay (EPA / NIEHS):
The source made the active and inactive calls. How the source made its calls: active means hit-call score of the fitted dose curve at least 0.9, where 1 is the maximum; inactive means score below 0.9.

Key:
Details in all cases: mRNA level, 48 h; actives raise or lower the signal
CYP2C9 (gene 1559) = assay: LTEA_HepaRG_CYP2C9: Life Technologies and Expression Analysis (LTEA) Assay for CYP2C9 using HepaRG (AID 2283484)
Method in brief: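 Differentiated human HepaRG cells in serum-free induction medium were exposed 48 h to chemicals in 8-point half-log series from 100 uM (0.5% DMSO), in duplicate. CYP2C9 mRNA was measured by qRT-PCR, normalized to ACTB/GAPDH/POLR2A, with bidirectional fitting versus DMSO.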

CYP2E1 (gene 1571) = assay: LTEA_HepaRG_CYP2E1: Life Technologies and Expression Analysis (LTEA) Assay for CYP2E1 using HepaRG (AID 2283485)
Method in brief: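 HepaRG cells, plated 48 h, then exposed 48 h in serum-free induction medium to eight half-log concentrations from 100 uM in 0.5% DMSO, duplicate. CYP2E1 mRNA by qRT-PCR, normalized to ACTB/GAPDH/POLR2A; bidirectional fit versus DMSO.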

CYP4A11 (gene 1579) = assay: LTEA_HepaRG_CYP4A11: Life Technologies and Expression Analysis (LTEA) Assay for CYP4A11 using HepaRG (AID 2283486)
Method in brief: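 Readout is CYP4A11 transcript level by qRT-PCR, normalized to three housekeeping genes and fitted bidirectionally against 0.5% DMSO. Human HepaRG cells were treated 48 h, in duplicate, with an 8-point half-log series topping at 100 uM.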

[1] = read-out: Cytochrome P450 3A4 (Homo sapiens) (UniProt P08684); assay: LTEA_HepaRG_CYP3A4: Life Technologies and Expression Analysis (LTEA) Assay for CYP3A4 using HepaRG (AID 2283487)
Method in brief: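 HepaRG, 48 h exposure, 8-pt CRC from 100 uM (half-log), 0.5% DMSO, duplicates; serum-free induction medium. Readout: CYP3A4 mRNA, qRT-PCR, ACTB/GAPDH/POLR2A normalization. Bidirectional fit vs DMSO.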

[2] = read-out: DNA damage-inducible transcript 3 (DDIT3), DDIT3 (gene 1649); assay: LTEA_HepaRG_DDIT3: Life Technologies and Expression Analysis (LTEA) Assay for DNA damage-inducible transcript 3 (DDIT3) using HepaRG (AID 2283488)
Method in brief: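 HepaRG cells, 48 h after plating, exposed 48 h in serum-free induction medium to 8 half-log concentrations up to 100 uM in 0.5% DMSO, in duplicate. DDIT3 mRNA measured by TaqMan qRT-PCR, normalized to ACTB, GAPDH and POLR2A. Fitted bidirectionally against DMSO.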

[3] = read-out: Pro-epidermal growth factor (Homo sapiens) (UniProt P01133); assay: LTEA_HepaRG_EGF: Life Technologies and Expression Analysis (LTEA) Assay for Epidermal growth factor (EGF) using HepaRG (AID 2283489)
Method in brief: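 EGF transcript measured by Fluidigm TaqMan qRT-PCR with three housekeeping genes for normalization, 48 h after dosing HepaRG cultures in duplicate (top 100 uM, half-log steps, 0.5% DMSO vehicle). Gain or loss relative to DMSO fitted.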

[4] = read-out: Early growth response protein 1 (EGR1) transcription factor, EGR1 (gene 1958); assay: LTEA_HepaRG_EGR1: Life Technologies and Expression Analysis (LTEA) Assay for Early growth response protein 1 (EGR1) transcription factor using HepaRG (AID 2283490)
Method in brief: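 Differentiated HepaRG cells in serum-free induction medium exposed 48 hours, duplicate, to 8 half-log concentrations up to 100 uM in 0.5% DMSO. EGR1 mRNA measured by TaqMan qRT-PCR, normalized to ACTB, GAPDH, POLR2A; bidirectional fit versus DMSO.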

[5] = read-out: Ezrin (EZR), EZR (gene 7430); assay: LTEA_HepaRG_EZR: Life Technologies and Expression Analysis (LTEA) Assay for Ezrin (EZR) using HepaRG (AID 2283491)
Method in brief: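 Read-out is EZR transcript level by qRT-PCR, normalized to three housekeeping genes and fitted bidirectionally against the DMSO control. Human HepaRG cells received test chemicals for 48 h at eight half-log concentrations up to 100 uM in 0.5% DMSO.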

[6] = read-out: Cytochrome P450 3A7 (Homo sapiens) (UniProt P24462); assay: LTEA_HepaRG_CYP3A7: Life Technologies and Expression Analysis (LTEA) Assay for CYP3A7 using HepaRG (AID 2283492)
Method in brief: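 CYP3A7 transcript measured by qRT-PCR (ACTB, GAPDH, POLR2A normalization) after 48 h chemical exposure of HepaRG cells in duplicate. Eight half-log concentrations, maximum 100 uM, 0.5% DMSO vehicle; bidirectional curve fitting against DMSO baseline.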

CYP3A5 (gene 1577) = assay: LTEA_HepaRG_CYP3A5: Life Technologies and Expression Analysis (LTEA) Assay for CYP3A5 using HepaRG (AID 2283493)
Method in brief: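 HepaRG cells, plated 48 h then in serum-free induction medium, dosed in duplicate for 48 h with eight half-log concentrations up to 100 uM in 0.5% DMSO. Gene mRNA by Fluidigm TaqMan qRT-PCR, normalized to ACTB, GAPDH, POLR2A.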

[7] = read-out: Fatty Acid-Binding Protein 1 (FABP1), FABP1 (gene 2168); assay: LTEA_HepaRG_FABP1: Life Technologies and Expression Analysis (LTEA) Assay for Fatty Acid-Binding Protein 1 (FABP1) using HepaRG (AID 2283494)
Method in brief: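 Differentiated human HepaRG cells exposed 48 h in serum-free induction medium to eight half-log concentrations up to 100 uM (0.5% DMSO), duplicate. FABP1 mRNA by qRT-PCR, normalised to ACTB, GAPDH, POLR2A; bidirectional fitting against DMSO.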

[8] = read-out: Cytochrome P450 4A22 (Homo sapiens) (UniProt Q5TCH4); assay: LTEA_HepaRG_CYP4A22: Life Technologies and Expression Analysis (LTEA) Assay for Cytochrome P450 4A22 (CYP4A22) using HepaRG (AID 2283495)
Method in brief: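 Gene expression measured by qRT-PCR against three housekeeping genes (ACTB, GAPDH, POLR2A), with gain or loss fitted relative to 0.5% DMSO vehicle. HepaRG cultures received 48 h chemical treatment, top concentration 100 uM, half-log steps, duplicate wells.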

[9] = read-out: Cytochrome P450 7A1 (Homo sapiens) (UniProt P22680); assay: LTEA_HepaRG_CYP7A1: Life Technologies and Expression Analysis (LTEA) Assay for Cytochrome P450 7A1 (CYP7A1) using HepaRG (AID 2283496)
Method in brief: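 HepaRG cells plated 48 h, then switched to serum-free induction medium and exposed in duplicate for 48 h to 8-point half-log series from 100 uM in 0.5% DMSO. CYP7A1 mRNA by qRT-PCR (TaqMan), normalized to ACTB/GAPDH/POLR2A; bidirectional fit versus DMSO.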

[10] = read-out: Glutathione S-Transferase (GSTA2), GSTA2 (gene 2939); assay: LTEA_HepaRG_GSTA2: Life Technologies and Expression Analysis (LTEA) Assay for Glutathione S-Transferase (GSTA2) using HepaRG (AID 2283497)
Method in brief: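 Differentiated human HepaRG cells were exposed in duplicate for 48 h in serum-free induction medium, 8 points from 100 uM top in half-log steps, 0.5% DMSO. GSTA2 mRNA was measured by TaqMan qRT-PCR, normalized to ACTB, GAPDH and POLR2A; bidirectional fit versus DMSO.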

[11] = read-out: Glutamate-cysteine ligase catalytic (GCLC), GCLC (gene 2729); assay: LTEA_HepaRG_GCLC: Life Technologies and Expression Analysis (LTEA) Assay for Glutamate-cysteine ligase catalytic (GCLC) using HepaRG (AID 2283498)
Method in brief: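 Differentiated HepaRG cells exposed 48 h in serum-free induction medium, eight-point half-log series topping at 100 uM in 0.5% DMSO, duplicates. GCLC mRNA by qRT-PCR normalized to ACTB, GAPDH and POLR2A, fitted bidirectionally versus DMSO.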

[12] = read-out: growth arrest and DNA damage 45 (GADD45G), GADD45G (gene 10912); assay: LTEA_HepaRG_GADD45G: Life Technologies and Expression Analysis (LTEA) Assay for growth arrest and DNA damage 45 (GADD45G) using HepaRG (AID 2283499)
Method in brief: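 GADD45G transcript level by qRT-PCR (housekeeping-normalized: ACTB, GAPDH, POLR2A) after 48 h chemical treatment of a single HepaRG lot in serum-free induction medium; eight-point half-log series up to 100 uM in 0.5% DMSO, duplicates, up- or down-regulation scored.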

[13] = read-out: Glutamate-cysteine ligase regulatory (GCLM), GCLM (gene 2730); assay: LTEA_HepaRG_GCLM: Life Technologies and Expression Analysis (LTEA) Assay for Glutamate-cysteine ligase regulatory (GCLM) using HepaRG (AID 2283500)
Method in brief: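 Differentiated HepaRG cells exposed 48 h in serum-free induction medium to eight half-log concentrations up to 100 uM (0.5% DMSO). GCLM mRNA by TaqMan qRT-PCR, normalized to ACTB, GAPDH and POLR2A; bidirectional fit versus DMSO.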

[14] = read-out: Glutathione S-transferase M3 (GSTM3), GSTM3 (gene 2947); assay: LTEA_HepaRG_GSTM3: Life Technologies and Expression Analysis (LTEA) Assay for Glutathione S-transferase M3 (GSTM3) using HepaRG (AID 2283501)
Method in brief: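 GSTM3 transcript levels came from Fluidigm TaqMan qRT-PCR normalized to three housekeeping genes, fitted in both directions against DMSO. HepaRG cultures received chemicals for 48 h in serum-free induction medium (0.5% DMSO), 8 half-log concentrations up to 100 uM, duplicate.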

[15] = read-out: Heat shock 70 kDa protein 1 (HSPA1A), gene 3303; assay: LTEA_HepaRG_HSPA1A: Life Technologies and Expression Analysis (LTEA) Assay for Heat shock 70 kDa protein 1 (HSPA1A) using HepaRG (AID 2283502)
Method in brief: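 Human HepaRG cells in serum-free induction medium were exposed in duplicate for 48 h to 8 half-log concentrations, highest 100 uM, in 0.5% DMSO. HSPA1A mRNA read by TaqMan qRT-PCR, normalized to ACTB, GAPDH, POLR2A, fitted bidirectionally against DMSO.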

[16] = read-out: Hypoxia-inducible factor 1-alpha (Homo sapiens) (UniProt Q16665); assay: LTEA_HepaRG_HIF1A: Life Technologies and Expression Analysis (LTEA) Assay for Hypoxia-inducible factor 1 (HIF1A) Trancription factor using HepaRG (AID 2283503)
Method in brief: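 Differentiated HepaRG cells in serum-free induction medium exposed 48 h, in duplicate, to 8-point half-log series from 100 uM in 0.5% DMSO. HIF1A mRNA measured by TaqMan qRT-PCR, normalized to ACTB/GAPDH/POLR2A, fitted bidirectionally versus DMSO.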

Measured: AC50

Sequence of Hypoxia-inducible factor 1-alpha (Homo sapiens) (Q16665 whole entry, looked up): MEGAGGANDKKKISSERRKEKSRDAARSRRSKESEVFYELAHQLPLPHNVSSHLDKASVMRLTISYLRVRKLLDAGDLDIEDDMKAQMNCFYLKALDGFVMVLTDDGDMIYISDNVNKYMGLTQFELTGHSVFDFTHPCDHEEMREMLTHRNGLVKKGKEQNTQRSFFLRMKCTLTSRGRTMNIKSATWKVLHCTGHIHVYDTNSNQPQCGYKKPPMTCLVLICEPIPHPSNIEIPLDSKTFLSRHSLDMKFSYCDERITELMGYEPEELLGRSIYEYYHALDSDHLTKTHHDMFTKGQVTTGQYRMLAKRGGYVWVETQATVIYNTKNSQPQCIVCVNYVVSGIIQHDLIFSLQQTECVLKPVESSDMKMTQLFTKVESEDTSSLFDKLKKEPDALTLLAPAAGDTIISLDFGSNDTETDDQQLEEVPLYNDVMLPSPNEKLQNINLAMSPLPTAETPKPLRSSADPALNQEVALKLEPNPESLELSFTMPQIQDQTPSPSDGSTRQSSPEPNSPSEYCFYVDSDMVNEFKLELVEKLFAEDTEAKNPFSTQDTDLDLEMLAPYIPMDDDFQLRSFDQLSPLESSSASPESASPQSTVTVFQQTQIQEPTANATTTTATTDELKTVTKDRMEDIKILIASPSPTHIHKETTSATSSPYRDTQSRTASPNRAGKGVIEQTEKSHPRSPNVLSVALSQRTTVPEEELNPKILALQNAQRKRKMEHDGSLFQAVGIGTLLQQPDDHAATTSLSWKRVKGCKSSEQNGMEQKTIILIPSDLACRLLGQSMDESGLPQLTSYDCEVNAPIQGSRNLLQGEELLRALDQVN
Sequence of Cytochrome P450 3A7 (Homo sapiens) (P24462 whole entry, looked up): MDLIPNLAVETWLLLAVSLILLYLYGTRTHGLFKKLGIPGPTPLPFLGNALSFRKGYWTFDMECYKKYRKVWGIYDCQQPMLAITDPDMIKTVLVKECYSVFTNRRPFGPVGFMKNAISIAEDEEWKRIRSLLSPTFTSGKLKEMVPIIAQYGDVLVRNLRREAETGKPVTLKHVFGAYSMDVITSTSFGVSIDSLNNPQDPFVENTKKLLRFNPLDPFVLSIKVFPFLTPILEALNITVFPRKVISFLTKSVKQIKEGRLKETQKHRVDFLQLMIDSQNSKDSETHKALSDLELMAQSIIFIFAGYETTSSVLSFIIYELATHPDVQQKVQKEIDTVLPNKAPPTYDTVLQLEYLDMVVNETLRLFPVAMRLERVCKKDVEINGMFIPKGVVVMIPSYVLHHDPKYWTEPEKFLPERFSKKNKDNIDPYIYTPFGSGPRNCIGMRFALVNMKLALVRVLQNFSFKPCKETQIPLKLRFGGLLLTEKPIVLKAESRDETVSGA
Sequence of Cytochrome P450 3A4 (Homo sapiens) (P08684 whole entry, looked up): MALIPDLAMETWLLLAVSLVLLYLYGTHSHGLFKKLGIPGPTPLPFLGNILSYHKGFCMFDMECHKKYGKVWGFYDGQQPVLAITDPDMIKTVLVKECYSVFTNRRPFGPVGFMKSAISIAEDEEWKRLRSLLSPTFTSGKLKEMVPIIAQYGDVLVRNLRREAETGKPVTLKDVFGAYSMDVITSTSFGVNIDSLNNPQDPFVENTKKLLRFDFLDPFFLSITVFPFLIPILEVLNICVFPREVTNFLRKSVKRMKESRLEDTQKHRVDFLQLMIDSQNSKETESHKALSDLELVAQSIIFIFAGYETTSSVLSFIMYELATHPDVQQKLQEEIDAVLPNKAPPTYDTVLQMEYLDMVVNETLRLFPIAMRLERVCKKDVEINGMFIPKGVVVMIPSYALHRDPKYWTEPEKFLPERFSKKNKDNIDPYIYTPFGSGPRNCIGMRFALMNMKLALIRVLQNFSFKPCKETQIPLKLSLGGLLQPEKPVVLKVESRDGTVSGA

Cc1c(-c2cccnc2)c2ccccc2n1CCCCC(=O)O
active: [6] 21.3 µM
inactive: all other assays above

CNCc1ccc(NC(=O)c2c[nH]c3c2C(=O)CCC3)cc1
inactive: all assays above

O=c1n(CC2CO2)c(=O)n(CC2CO2)c(=O)n1CC1CO1 (stereo not given)
active: [1] 78.3 µM
inactive: all other assays above
